The supplement of paper PMC6555819

Tested on: PPARg:RXRa 270nM:90nM, anti-RXR (NR concentration 270 nM, RXRa partner concentration 90 nM)
Assay: PBM binding z-score (relative to random genomic background probes); higher = stronger binding; sequences stand for … in GC…GCGATTGACAGCGTAGAATGAAGG
How it was run: (§1)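 Binding z-scores were set against random background probes. The data came from custom Agilent 4×180K protein-binding microarrays carrying double-stranded probes with 34-nt variable regions, incubated 1 h with ligand-free nuclear receptor dimers. Partner-specific antibodies detected binding, and scanned fluorescence was regression-normalized.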

With TCTCGGAGGACACGAAAGTCAGAGCTTTCCAGAG as the sequence, how does the PBM binding z-score read?
Its PBM binding z-score is 0.487.

With TCAGACAGGTGAAGTTAACTCAGGTACGCAGTCG as the sequence, how does the PBM binding z-score read?
The PBM binding z-score was 2.18.

How did the PBM binding z-score turn out when CCTAGTTGATCAGGAGGTCACACACCGGATATGA was run?
The PBM binding z-score was 2.78.

With ACAGATAGGTGATGAAGGTAACTCAGGCTATCAT as the sequence, how does the PBM binding z-score read?
Its PBM binding z-score is 0.541.

For GTTATTAGTTGAAAGGGCAACCGAATGATTCTCG, which PBM binding z-score is on record?
Its PBM binding z-score is 5.52.

AATACAGGGTCACTAGGGCAGAGTAGGTACGAAT was tested. Which PBM binding z-score did it give?
Its PBM binding z-score is 6.78.

For GATACAGGGTCAAGTCCAGAGTACGCGTATTGAT, which PBM binding z-score is on record?
Its PBM binding z-score is 5.85.

With CGTCAAAGTCCAACTAAGGTAACGTAAAGCACGC as the sequence, how does the PBM binding z-score read?
The PBM binding z-score was -0.0783.

CTCGAAAGGTCGGTTGAGATGAGTATACGGATAA was tested. Which PBM binding z-score did it give?
Its PBM binding z-score is 0.887.

How did the PBM binding z-score turn out when CCGACTGGTGCATAAGGTTACCATAAGCCAGCCC was run?
The PBM binding z-score was 1.03.

How did the PBM binding z-score turn out when TCTTGTAGATCAATAGAGGTTAAGATAGTGCGCT was run?
Its PBM binding z-score is 1.59.

How did the PBM binding z-score turn out when ACTAGCAGGCCAAGTTTGGCTCACTCAAACAAAG was run?
Its PBM binding z-score is -0.625.

Which PBM binding z-score does the source give for ATAATGAGGTTATTAAGATCAGGGAATTGCGGTC here?
Its PBM binding z-score is 2.14.

For TCTTGTAGATCAATAGAGGTTATGAAAGTGCGCT, which PBM binding z-score is on record?
The PBM binding z-score was 2.08.

ATCACTAGGTAAAGTTCAGTGAAAGATCGATAGA was tested. Which PBM binding z-score did it give?
Its PBM binding z-score is 3.38.

How did the PBM binding z-score turn out when CGAACGAGGGCATGAGTTCATAGCAAATGCCGAT was run?
The PBM binding z-score was 2.91.

CCTTACGGGTCACGAGGGTATAGCACGACGAGCG was tested. Which PBM binding z-score did it give?
Its PBM binding z-score is 6.17.

How did the PBM binding z-score turn out when CCGACTGGGGCAAGGTTACCATTACGCACAGCCA was run?
The PBM binding z-score was 3.17.

Which PBM binding z-score does the source give for TTACCAAGGTGAAAGGTCGTGGATGCACGCCTTG here?
The PBM binding z-score was 8.31.

For CCAGACATGTGAGAAGGTAACTCAGCCTCGATTA, which PBM binding z-score is on record?
The PBM binding z-score was -0.748.

How did the PBM binding z-score turn out when TCTATTAGTTGAAGGGCAATCGACGAGTCCGTTT was run?
Its PBM binding z-score is 1.98.

ATCGAAAGGTCGTGAGGTGAGTATACAGAAAGGC was tested. Which PBM binding z-score did it give?
The PBM binding z-score was 4.39.

For TGTCAAAGTTCAAAGGTAATGTAAGTATCCACAC, which PBM binding z-score is on record?
Its PBM binding z-score is 7.39.

With ATCGAGAGGTCGACGAGGTGAGTATACACCGTTT as the sequence, how does the PBM binding z-score read?
The PBM binding z-score was 2.03.

How did the PBM binding z-score turn out when TAGCCTAGGTCAGATCGGCCCAGTATACGCTATA was run?
Its PBM binding z-score is 0.986.

How did the PBM binding z-score turn out when GGAACGAGGGCAAGCTGATAGCAGAGTTTGATGG was run?
Its PBM binding z-score is 0.733.

CCTATTAGTTGACCATAAGTGCAACCGAAGCTCG was tested. Which PBM binding z-score did it give?
The PBM binding z-score was 0.74.

For CCTAGTTGGTCAAGGTCACAGACGCTATAGGTAC, which PBM binding z-score is on record?
Its PBM binding z-score is 3.88.

How did the PBM binding z-score turn out when ATTAGTTGGTCAGCTGAGGTCACACACAATTCGG was run?
Its PBM binding z-score is 2.81.

Which PBM binding z-score does the source give for AGAACGAGGGCACGCTGAGTTGATCGCAGAGTAG here?
The PBM binding z-score was 1.66.

CCGAGTAGGTTATCGGGCATTCAGGCAACGGTGA was tested. Which PBM binding z-score did it give?
The PBM binding z-score was 2.7.

For TCTAGTTGGTCAAAGGTCGCACACTCGAAATGCG, which PBM binding z-score is on record?
Its PBM binding z-score is 9.2.

Which PBM binding z-score does the source give for TCTGCTAGGTCAACGATGGTCAGCTGATCTGCTA here?
Its PBM binding z-score is 3.15.

With CGAACTAGGTCATTGACATGACAGTGAATAGTAA as the sequence, how does the PBM binding z-score read?
Its PBM binding z-score is 6.52.

Which PBM binding z-score does the source give for ATCTCTAGGTAAAGATAGCTCAGTGAATGCAAAT here?
The PBM binding z-score was 0.32.

With TCTTGTGGATCAACAGGAGGTTAAGAAAGATCGA as the sequence, how does the PBM binding z-score read?
Its PBM binding z-score is 1.18.

With TGAATGAGGTTAAAGATGAGGGAACGTGGCGTCG as the sequence, how does the PBM binding z-score read?
Its PBM binding z-score is 4.65.

TGAATGAGGTTAAAGATCAGCGAACGTGGCGTCG was tested. Which PBM binding z-score did it give?
The PBM binding z-score was 6.26.

How did the PBM binding z-score turn out when CCAGTCAGGTGAGAAGGTAACTCAGCCTCGATTA was run?
Its PBM binding z-score is 1.13.

With TCTTGTAGATCAATAGAGGTTACGAAAGTGCGCT as the sequence, how does the PBM binding z-score read?
Its PBM binding z-score is 1.79.

Tested on: PPARg:RXRa 30nM:10nM, anti-RXR (NR concentration 30 nM, RXRa partner concentration 10 nM)
Assay: as above
How it was run: as §1

Which PBM binding z-score does the source give for TCTCGGAGGACACGAAAGTCAGAGCTTTCCAGAG here?
Its PBM binding z-score is 2.23.

TCAGACAGGTGAAGTTAACTCAGGTACGCAGTCG was tested. Which PBM binding z-score did it give?
The PBM binding z-score was 3.93.

How did the PBM binding z-score turn out when CCTAGTTGATCAGGAGGTCACACACCGGATATGA was run?
Its PBM binding z-score is 1.24.

ACAGATAGGTGATGAAGGTAACTCAGGCTATCAT was tested. Which PBM binding z-score did it give?
The PBM binding z-score was 0.412.

GTTATTAGTTGAAAGGGCAACCGAATGATTCTCG was tested. Which PBM binding z-score did it give?
Its PBM binding z-score is 3.84.

For AATACAGGGTCACTAGGGCAGAGTAGGTACGAAT, which PBM binding z-score is on record?
The PBM binding z-score was 3.79.

With GATACAGGGTCAAGTCCAGAGTACGCGTATTGAT as the sequence, how does the PBM binding z-score read?
Its PBM binding z-score is 2.51.

How did the PBM binding z-score turn out when CGTCAAAGTCCAACTAAGGTAACGTAAAGCACGC was run?
Its PBM binding z-score is -0.0174.

For CTCGAAAGGTCGGTTGAGATGAGTATACGGATAA, which PBM binding z-score is on record?
Its PBM binding z-score is 0.602.

With CCGACTGGTGCATAAGGTTACCATAAGCCAGCCC as the sequence, how does the PBM binding z-score read?
The PBM binding z-score was -0.311.

Which PBM binding z-score does the source give for TCTTGTAGATCAATAGAGGTTAAGATAGTGCGCT here?
The PBM binding z-score was 2.43.

How did the PBM binding z-score turn out when ACTAGCAGGCCAAGTTTGGCTCACTCAAACAAAG was run?
Its PBM binding z-score is -0.674.

For ATAATGAGGTTATTAAGATCAGGGAATTGCGGTC, which PBM binding z-score is on record?
Its PBM binding z-score is 0.859.

How did the PBM binding z-score turn out when TCTTGTAGATCAATAGAGGTTATGAAAGTGCGCT was run?
Its PBM binding z-score is 2.99.

Which PBM binding z-score does the source give for ATCACTAGGTAAAGTTCAGTGAAAGATCGATAGA here?
The PBM binding z-score was 1.45.

Which PBM binding z-score does the source give for CGAACGAGGGCATGAGTTCATAGCAAATGCCGAT here?
The PBM binding z-score was 0.55.

With CCTTACGGGTCACGAGGGTATAGCACGACGAGCG as the sequence, how does the PBM binding z-score read?
The PBM binding z-score was 2.67.

How did the PBM binding z-score turn out when CCGACTGGGGCAAGGTTACCATTACGCACAGCCA was run?
Its PBM binding z-score is 0.732.

With TTACCAAGGTGAAAGGTCGTGGATGCACGCCTTG as the sequence, how does the PBM binding z-score read?
Its PBM binding z-score is 7.31.

How did the PBM binding z-score turn out when CCAGACATGTGAGAAGGTAACTCAGCCTCGATTA was run?
The PBM binding z-score was -0.305.

How did the PBM binding z-score turn out when TCTATTAGTTGAAGGGCAATCGACGAGTCCGTTT was run?
Its PBM binding z-score is 3.75.

Which PBM binding z-score does the source give for ATCGAAAGGTCGTGAGGTGAGTATACAGAAAGGC here?
Its PBM binding z-score is 1.92.

How did the PBM binding z-score turn out when TGTCAAAGTTCAAAGGTAATGTAAGTATCCACAC was run?
The PBM binding z-score was 5.63.

Which PBM binding z-score does the source give for ATCGAGAGGTCGACGAGGTGAGTATACACCGTTT here?
Its PBM binding z-score is 0.529.

For TAGCCTAGGTCAGATCGGCCCAGTATACGCTATA, which PBM binding z-score is on record?
Its PBM binding z-score is -0.286.

Which PBM binding z-score does the source give for GGAACGAGGGCAAGCTGATAGCAGAGTTTGATGG here?
The PBM binding z-score was -0.285.

With CCTATTAGTTGACCATAAGTGCAACCGAAGCTCG as the sequence, how does the PBM binding z-score read?
The PBM binding z-score was 0.581.

With CCTAGTTGGTCAAGGTCACAGACGCTATAGGTAC as the sequence, how does the PBM binding z-score read?
Its PBM binding z-score is 1.54.

ATTAGTTGGTCAGCTGAGGTCACACACAATTCGG was tested. Which PBM binding z-score did it give?
Its PBM binding z-score is 1.44.

Which PBM binding z-score does the source give for AGAACGAGGGCACGCTGAGTTGATCGCAGAGTAG here?
The PBM binding z-score was 0.193.

For CCGAGTAGGTTATCGGGCATTCAGGCAACGGTGA, which PBM binding z-score is on record?
The PBM binding z-score was 0.915.

How did the PBM binding z-score turn out when TCTAGTTGGTCAAAGGTCGCACACTCGAAATGCG was run?
Its PBM binding z-score is 10.5.

TCTGCTAGGTCAACGATGGTCAGCTGATCTGCTA was tested. Which PBM binding z-score did it give?
The PBM binding z-score was 1.81.

CGAACTAGGTCATTGACATGACAGTGAATAGTAA was tested. Which PBM binding z-score did it give?
The PBM binding z-score was 3.97.

ATCTCTAGGTAAAGATAGCTCAGTGAATGCAAAT was tested. Which PBM binding z-score did it give?
Its PBM binding z-score is 0.153.

TCTTGTGGATCAACAGGAGGTTAAGAAAGATCGA was tested. Which PBM binding z-score did it give?
The PBM binding z-score was 2.49.

Which PBM binding z-score does the source give for TGAATGAGGTTAAAGATGAGGGAACGTGGCGTCG here?
The PBM binding z-score was 2.44.

For TGAATGAGGTTAAAGATCAGCGAACGTGGCGTCG, which PBM binding z-score is on record?
Its PBM binding z-score is 5.47.

How did the PBM binding z-score turn out when CCAGTCAGGTGAGAAGGTAACTCAGCCTCGATTA was run?
The PBM binding z-score was -0.0852.

Which PBM binding z-score does the source give for TCTTGTAGATCAATAGAGGTTACGAAAGTGCGCT here?
The PBM binding z-score was 2.79.
